The nature of test [1]: yeast TOR pathway RPL19A-GFP modulators, primary screen, cell-based, S. cerevisiae, multiplex flow cytometry (AID 1862; in the data active = percent of DMSO control GFP below about 86%;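 note: lower values mimic rapamycin by blocking the RPL19A rise seen in DMSO cells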). Particulars: S. cerevisiae RPL19A-GFP strain, flow cytometry fluorescence, 3 h; at 10 µM; stronger effect = lower value.
Test [2] in a line: modulators of MEP2-GFP levels in yeast, primary screen, S. cerevisiae, multiplex flow cytometry (AID 1867;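 active = GFP response, as percent of the DMSO control, above the screen-wide mean plus 3 SD, about 139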;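 note: median GFP channel fluorescence of barcode-gated MEP2-GFP cells measured by flow cytometry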). The settings on record: S. cerevisiae MEP2-GFP strain, 3 h, at 10 µM, stronger effect = higher value, 100% means same as DMSO wells.
A short description of test [3]: modulators of CIT2-GFP expression in yeast, primary screen, S. cerevisiae, GFP fusion, multiplex flow cytometry (AID 1870;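 active = percent response above a set limit, the screen-wide mean plus 3 SD, cut at about 130% in these data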;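 note: barcoded CIT2-GFP strain pooled with four other GFP strains with rapamycin as positive control; median GFP fluorescence per well over plate mean of DMSO wells so 100% = DMSO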). The settings on record: 3 h, at 10 µM, stronger effect = higher value.
A short description of test [4]: modulators of LAP4-GFP expression in yeast, primary screen, S. cerevisiae, multiplex flow cytometry (AID 1873;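 active = GFP signal, as percent of the solvent control, above the screen mean plus 3 SD, about 149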). The settings on record: 3 h, at 10 µM, stronger effect = higher value. On the technique in general: A flow cytometer gives signals particle by particle.
Test [5] can be described thus: modulators of AGP1-GFP expression in yeast TOR pathway, primary screen, cell-based, multiplex flow cytometry, S. cerevisiae (AID 1887;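 active = GFP signal above the screen-wide mean plus 3 SD, that is over about 124.5% of the solvent control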;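 note: AGP1-GFP fusion strain of S. cerevisiae within a five-strain barcoded multiplex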). The settings on record: 3 h, at 10 µM, stronger effect = higher value.
Test [6] in a line: inhibitors of CD8+ T cell-vesicle binding, pilot screen, LFA-1/ICAM-1 modulator project, MLPCN validation set, flow cytometry (AID 2523;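 active = response below a set limit, under 55% cells CD8-positive and vesicle-bound, and CD8 cells' 90th-percentile brightness under 279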;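 for vesicle binding response: mean PE anti-B7-1 fluorescence of CD8+ cells relative to row control; 100% = QL9-loaded vesicles with DMSO vehicle in the same plate row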). Particulars: 2C mouse CD8+ T cells, at 7 µM, stronger effect = lower value; double positive events: measured here: CD8+/vesicle+ event percentage.
In test [7] the target is Integrin beta-1 (Homo sapiens) + Integrin alpha-4 (Homo sapiens) (UniProt P13612+P05556). The test can be described thus: inhibition of HUTS-21 binding to VLA-4, pilot screen, VLA-4 allosteric modulator project, U937 cells, HUTS-21 mAb, flow cytometry, validation set (AID 2674;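 active = inhibition above 50%, about 3 SD of the validation set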;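 note: antibody binding induced by the VLA-4 ligand LDV present at three times its Kd; 0% = LDV ligand with antibody and no compound and 100% = antibody without LDV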). Particulars: HUTS-21 LIBS mAb binding, at 6.7 µM, stronger effect = higher value, binding induced by LDV ligand.
Integrin beta-1 (Homo sapiens) + Integrin alpha-4 (Homo sapiens), sequence (P05556 whole entry, looked up): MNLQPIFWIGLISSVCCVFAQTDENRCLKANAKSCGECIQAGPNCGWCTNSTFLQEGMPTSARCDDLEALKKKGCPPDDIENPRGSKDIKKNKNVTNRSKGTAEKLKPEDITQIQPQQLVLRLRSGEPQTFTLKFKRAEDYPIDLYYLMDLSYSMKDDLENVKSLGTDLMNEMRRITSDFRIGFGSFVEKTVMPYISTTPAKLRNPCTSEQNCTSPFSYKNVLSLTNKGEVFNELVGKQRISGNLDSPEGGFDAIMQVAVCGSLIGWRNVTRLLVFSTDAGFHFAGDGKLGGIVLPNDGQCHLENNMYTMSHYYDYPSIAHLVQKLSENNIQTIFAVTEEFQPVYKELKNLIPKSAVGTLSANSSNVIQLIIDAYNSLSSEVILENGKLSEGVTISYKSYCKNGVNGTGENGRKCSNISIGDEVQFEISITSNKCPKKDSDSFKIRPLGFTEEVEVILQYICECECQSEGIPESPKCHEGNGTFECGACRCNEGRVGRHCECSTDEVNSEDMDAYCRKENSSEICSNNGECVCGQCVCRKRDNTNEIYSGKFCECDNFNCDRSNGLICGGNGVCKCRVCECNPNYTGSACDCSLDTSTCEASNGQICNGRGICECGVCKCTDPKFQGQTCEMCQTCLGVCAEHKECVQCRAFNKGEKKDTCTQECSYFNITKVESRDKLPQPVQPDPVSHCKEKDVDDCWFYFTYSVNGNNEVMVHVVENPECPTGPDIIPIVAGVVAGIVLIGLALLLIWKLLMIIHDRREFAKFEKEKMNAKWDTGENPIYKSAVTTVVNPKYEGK
Integrin beta-1 (Homo sapiens) + Integrin alpha-4 (Homo sapiens), sequence (P13612 whole entry, looked up): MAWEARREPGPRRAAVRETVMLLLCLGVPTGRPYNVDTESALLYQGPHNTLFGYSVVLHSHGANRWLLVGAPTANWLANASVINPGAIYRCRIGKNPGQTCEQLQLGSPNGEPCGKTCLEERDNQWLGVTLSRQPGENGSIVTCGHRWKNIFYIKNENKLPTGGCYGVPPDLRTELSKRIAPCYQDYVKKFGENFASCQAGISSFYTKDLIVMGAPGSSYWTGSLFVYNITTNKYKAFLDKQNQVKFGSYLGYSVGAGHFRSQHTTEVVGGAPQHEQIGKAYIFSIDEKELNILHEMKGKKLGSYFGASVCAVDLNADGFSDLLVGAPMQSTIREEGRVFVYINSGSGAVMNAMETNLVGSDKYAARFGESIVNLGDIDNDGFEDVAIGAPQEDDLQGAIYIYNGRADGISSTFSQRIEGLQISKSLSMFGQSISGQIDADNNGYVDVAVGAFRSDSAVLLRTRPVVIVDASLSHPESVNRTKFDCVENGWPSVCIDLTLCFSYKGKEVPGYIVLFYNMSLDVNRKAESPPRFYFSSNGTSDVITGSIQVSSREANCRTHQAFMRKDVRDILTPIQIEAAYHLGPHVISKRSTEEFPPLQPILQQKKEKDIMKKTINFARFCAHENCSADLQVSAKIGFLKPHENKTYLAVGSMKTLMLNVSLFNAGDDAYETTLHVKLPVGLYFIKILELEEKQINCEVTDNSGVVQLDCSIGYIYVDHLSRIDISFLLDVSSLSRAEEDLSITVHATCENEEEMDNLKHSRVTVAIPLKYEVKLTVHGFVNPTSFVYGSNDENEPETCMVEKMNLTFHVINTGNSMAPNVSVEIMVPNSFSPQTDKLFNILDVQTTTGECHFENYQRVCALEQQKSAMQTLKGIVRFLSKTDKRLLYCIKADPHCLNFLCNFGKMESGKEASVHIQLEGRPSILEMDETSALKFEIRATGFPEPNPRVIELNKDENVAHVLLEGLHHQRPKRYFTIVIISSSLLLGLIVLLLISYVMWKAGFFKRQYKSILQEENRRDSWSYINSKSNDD

Test [8] in a line: superoxide lowering in aged yeast cells, pilot screen, validation compound set (AID 2706;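 active = superoxide response below 65% of plate, a cut near 3 SD across the whole screen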;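 note: yeast exposed to compound for one week at 30 degrees C before staining; 100% = mean of all compound wells on the same plate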). The settings on record: S. cerevisiae aging, superoxide DHE fluorescence; at 10 µM; stronger effect = lower value.
The target of test [9] is Beta-adrenergic receptor kinase 1 (Homo sapiens) (UniProt P25098). In words: GRK2 binders displacing RNA aptamer, biochemical, validation, human GRK2, bead flow cytometry (AID 488806;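 active = aptamer binding inhibition above 30%, about 3 SD of noise from non-fluorescent compounds; inactive = inhibition at or below 30%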). Particulars: bead-bound GRK2, FAM-aptamer displacement, at 10 µM, stronger effect = higher value.
Beta-adrenergic receptor kinase 1 (Homo sapiens), sequence (P25098 whole entry, looked up): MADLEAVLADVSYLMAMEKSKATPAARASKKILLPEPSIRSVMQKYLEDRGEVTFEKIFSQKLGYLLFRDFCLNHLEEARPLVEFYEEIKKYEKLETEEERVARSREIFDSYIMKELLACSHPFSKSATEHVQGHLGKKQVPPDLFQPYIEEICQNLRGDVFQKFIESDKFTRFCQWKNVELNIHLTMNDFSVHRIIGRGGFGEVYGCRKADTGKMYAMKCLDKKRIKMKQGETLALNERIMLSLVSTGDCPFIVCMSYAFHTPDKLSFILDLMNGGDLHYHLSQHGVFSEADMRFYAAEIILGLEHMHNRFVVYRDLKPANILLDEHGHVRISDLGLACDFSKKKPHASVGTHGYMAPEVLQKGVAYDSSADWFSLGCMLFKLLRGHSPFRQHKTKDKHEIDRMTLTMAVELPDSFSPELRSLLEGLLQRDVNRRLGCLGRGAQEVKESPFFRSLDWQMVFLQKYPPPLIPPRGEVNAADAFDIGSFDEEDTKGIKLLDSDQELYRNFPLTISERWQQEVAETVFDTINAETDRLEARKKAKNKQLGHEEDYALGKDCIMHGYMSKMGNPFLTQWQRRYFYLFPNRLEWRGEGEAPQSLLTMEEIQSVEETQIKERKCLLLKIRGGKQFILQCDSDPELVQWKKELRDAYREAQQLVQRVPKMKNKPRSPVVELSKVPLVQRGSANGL
In test [10] the target is Beta-2 adrenergic receptor (Homo sapiens) (UniProt P07550). In words: beta2AR agonists driving receptor internalization, pilot screen, cell-based, FAP fluorogen, flow cytometry, validation set (AID 504459;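 active = percent response above 42, roughly 3 SD of non-fluorescent test compounds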;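 note: agonist-driven loss of surface beta2AR via internalization measured by FAP dye flow cytometry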). Particulars: Am2.2-beta2AR cells, FAP surface receptor flow cytometry; at 10 µM; stronger effect = higher value.
Beta-2 adrenergic receptor (Homo sapiens), sequence (P07550 whole entry, looked up): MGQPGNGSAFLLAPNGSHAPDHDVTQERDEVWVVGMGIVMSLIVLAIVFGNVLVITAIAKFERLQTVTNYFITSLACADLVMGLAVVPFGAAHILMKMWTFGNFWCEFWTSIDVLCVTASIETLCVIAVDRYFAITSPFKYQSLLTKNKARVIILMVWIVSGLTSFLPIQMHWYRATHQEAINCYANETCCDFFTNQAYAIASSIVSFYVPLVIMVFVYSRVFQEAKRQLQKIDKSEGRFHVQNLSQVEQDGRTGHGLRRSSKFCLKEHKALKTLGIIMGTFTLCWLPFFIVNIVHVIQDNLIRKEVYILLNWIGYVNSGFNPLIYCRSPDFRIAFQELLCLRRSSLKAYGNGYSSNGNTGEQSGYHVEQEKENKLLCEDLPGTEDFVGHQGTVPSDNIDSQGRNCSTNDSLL
Test [11] concerns the target AP-2 complex subunit beta (Homo sapiens) (UniProt P63010). The test can be described thus: inhibitors of arrestin peptide binding to AP2, pilot screen, biochemical, validation set, GST-AP2 beads, flow cytometry (AID 504541;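 active = inhibition above 54%, about 3 SD of non-fluorescent compounds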;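 note: AP2 carries R879A mutation and is captured from E. coli lysate; bead-bound FITC arrestin peptide fluorescence measuring arrestin peptide binding to AP2; 0% = DMSO wells and 100% = excess unlabeled arrestin peptide control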). The settings on record: FITC arrestin peptide, at 10 µM, stronger effect = higher value, AP2 beta2 appendage fragment, R879A mutant.
Test [12] is described as follows: yeast V-ATPase proton transport modulators, S. cerevisiae, pHLuorin, HTS validation (AID 504600; in the data active = response above about 15%;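 note: plate controls were DMSO for no effect and reference compound for full effect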). The settings on record: S. cerevisiae pHLuorin cytosolic pH, at 10 µM, stronger effect = higher value.
The test system of test [13] is anti-desmoglein-3 scFv antibody binding to human DSG3. In words: inhibitors of anti-DSG3 scFv binding to DSG3, pilot screen, biochemical, validation compound set, bead-based, flow cytometry (AID 588368;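 active = binding below the plate cutoff, the plate median minus 3 SD, with a reading above zero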;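 note: signal is the median channel fluorescence of bead-bound GFP antibody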). The settings on record: Protein G beads, DSG3-Fc, scFv-GFP binding, at 10 µM, stronger effect = lower value.
Test [14] is described as follows: inhibitors of fungal efflux pumps CDR1, CDR2, MDR1, pilot screen, validation compound set, multiplex, phenotypic (AID 588506;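 active = efflux inhibition above 0.42, the validation set average plus 4 SD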;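 note: Nile Red retained in cells so higher fluorescence means more efflux inhibition; 0 = negative control wells and 1 = enniatin B 25 µM full block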). The settings on record: S. cerevisiae pump-expressing triplex, Nile Red efflux flow cytometry; at 10 µM; stronger effect = higher value; the pumps come from Candida albicans.
In test [15] the target is ATP-binding cassette sub-family B member 6 (Homo sapiens) (UniProt Q9NP58). In words: ABCB6 transporter inhibitors, pilot screen, K562-ABCB6 cells, flow cytometry, validation set (AID 588550).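 Note: 0% = DMSO wells and 100% = benzethonium chloride 70 µM positive control.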 Particulars: K562-ABCB6 porphyrin accumulation, 1 h, at 10 µM, stronger effect = higher value.
ATP-binding cassette sub-family B member 6 (Homo sapiens), sequence (Q9NP58 whole entry, looked up): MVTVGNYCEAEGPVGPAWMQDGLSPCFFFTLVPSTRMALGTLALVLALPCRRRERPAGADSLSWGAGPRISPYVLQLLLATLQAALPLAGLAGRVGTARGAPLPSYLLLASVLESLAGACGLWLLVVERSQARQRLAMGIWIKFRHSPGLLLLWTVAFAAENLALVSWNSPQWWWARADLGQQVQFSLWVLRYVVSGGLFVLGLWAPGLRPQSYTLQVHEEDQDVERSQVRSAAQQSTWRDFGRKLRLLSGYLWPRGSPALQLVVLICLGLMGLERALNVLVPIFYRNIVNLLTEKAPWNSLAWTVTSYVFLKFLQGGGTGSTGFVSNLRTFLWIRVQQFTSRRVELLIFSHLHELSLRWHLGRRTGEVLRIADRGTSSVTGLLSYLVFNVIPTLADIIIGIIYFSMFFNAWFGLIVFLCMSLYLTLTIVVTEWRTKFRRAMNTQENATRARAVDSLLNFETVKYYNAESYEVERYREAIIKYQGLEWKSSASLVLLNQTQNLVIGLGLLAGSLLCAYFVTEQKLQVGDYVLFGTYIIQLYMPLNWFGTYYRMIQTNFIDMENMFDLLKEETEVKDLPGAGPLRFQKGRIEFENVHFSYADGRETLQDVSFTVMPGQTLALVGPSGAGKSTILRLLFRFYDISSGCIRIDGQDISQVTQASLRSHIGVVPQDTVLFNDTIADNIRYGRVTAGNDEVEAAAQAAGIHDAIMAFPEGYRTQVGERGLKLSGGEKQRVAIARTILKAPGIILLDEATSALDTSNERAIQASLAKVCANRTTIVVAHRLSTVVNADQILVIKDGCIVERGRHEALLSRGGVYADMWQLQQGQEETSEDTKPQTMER
The nature of test [16]: promoters of myeloid differentiation in arrested cells, primary screen, cell-based, GFP/MAC1 double positive, flow cytometry, validation set (AID 588685;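 active = differentiation response of at least 50%, scaled between solvent and reference control, from cells with both markers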;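 note: compound exposure lasts four days before antibody staining and flow analysis; 0% = DMSO wells and 100% = 5 µM fulvestrant positive control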). Particulars: ER-HoxA9 marrow cells, stronger effect = higher value, normalized: vehicle 0, fulvestrant 100.

Records with an inconclusive call do not appear. Activity calls are given as the source filed them.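 Rule for the calls, unless noted: active = inhibition above the screen-wide mean plus 3 SD, about 51%; inactive = the rest.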

The results in this text go back to PubChem BioAssay.

AP-2 complex subunit beta (Homo sapiens), sequence (P63010 whole entry, looked up, the tested form may be a part, one chain of several): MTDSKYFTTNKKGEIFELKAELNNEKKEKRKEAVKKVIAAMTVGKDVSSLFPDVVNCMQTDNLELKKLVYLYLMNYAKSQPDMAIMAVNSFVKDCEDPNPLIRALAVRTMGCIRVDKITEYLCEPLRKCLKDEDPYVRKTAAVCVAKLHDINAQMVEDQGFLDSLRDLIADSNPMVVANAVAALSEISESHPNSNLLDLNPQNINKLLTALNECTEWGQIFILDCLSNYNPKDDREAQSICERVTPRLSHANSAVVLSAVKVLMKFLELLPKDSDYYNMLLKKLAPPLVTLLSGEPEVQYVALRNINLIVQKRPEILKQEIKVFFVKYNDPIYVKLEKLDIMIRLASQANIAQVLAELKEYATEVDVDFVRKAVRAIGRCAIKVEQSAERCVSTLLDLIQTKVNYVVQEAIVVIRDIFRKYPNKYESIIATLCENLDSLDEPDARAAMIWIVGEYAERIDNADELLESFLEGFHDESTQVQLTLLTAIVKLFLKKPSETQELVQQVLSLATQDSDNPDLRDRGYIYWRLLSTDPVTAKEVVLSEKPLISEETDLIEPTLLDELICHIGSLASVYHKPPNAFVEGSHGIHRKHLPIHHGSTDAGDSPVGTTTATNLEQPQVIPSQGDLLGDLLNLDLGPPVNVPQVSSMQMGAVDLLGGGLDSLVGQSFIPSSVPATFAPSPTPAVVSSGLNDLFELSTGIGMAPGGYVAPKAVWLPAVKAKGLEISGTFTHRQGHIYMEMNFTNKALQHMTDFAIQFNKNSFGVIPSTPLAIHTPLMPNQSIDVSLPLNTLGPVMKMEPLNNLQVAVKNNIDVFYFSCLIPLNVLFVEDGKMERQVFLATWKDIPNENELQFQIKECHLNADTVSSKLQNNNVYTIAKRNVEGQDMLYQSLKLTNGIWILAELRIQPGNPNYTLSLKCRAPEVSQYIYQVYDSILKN

Broadly, the inhibition is the relative decrease from the control value, in per cent. In the case of `Cc1ccc(OCc2nc(-c3cccnc3)no2)cc1C`, the percent of DMSO control GFP in test [1] is 92% (inactive). Besides, the GFP response vs DMSO in [2] is 124% (inactive); in [4] it was 75.4% (inactive). Also, the percent response of DMSO control in test [3] is 99.2% (inactive). Besides, in [5], the GFP response, % of DMSO was 88% (inactive). In addition, the double positive events in test [6] came to 60.5%. Moreover, the vesicle binding response in [6] is 221% (inactive). Moreover, the inhibition in test [7] is -7.12% (inactive); in test [11], 1.06% (inactive); in test [15] it was 9% (inactive). For the same molecule, the superoxide response (% of plate) in [8] is 101% (inactive). For the same molecule, the aptamer binding inhibition in test [9] was 1% (inactive). The values for the response in test [10] and in test [12] were -15.7% (inactive) and 3.35% (inactive), respectively. The binding (% of control) in test [13] was 98.3% (inactive). In addition, the efflux inhibition (fraction of control) in test [14] was 0.27 (inactive). The differentiation response in [16] is 2.46% (inactive).
As for `COc1ccc(-c2nnc(-c3cc4c(ccc5ccccc54)oc3=O)o2)cc1`, in [1], the percent of DMSO control GFP is 101% (inactive). In addition, the figures for the GFP response vs DMSO in [2] and in test [4] were 93% (inactive) and 89.7% (inactive), respectively. Moreover, the percent response of DMSO control in test [3] is 96.7% (inactive). Besides, the GFP response, % of DMSO in test [5] is 98% (inactive). In [6], the double positive events is 61%. Besides, the vesicle binding response in [6] is 244% (inactive). The inhibition in test [7] was -20.9% (inactive); in test [11], 6.88% (inactive); in test [15], 0% (inactive). The superoxide response (% of plate) in test [8] is 75.6% (inactive). In addition, the aptamer binding inhibition in [9] was -1% (inactive). Besides, the values for the response in [10] and in test [12] were 50.8% (active) and 1% (inactive), respectively. In test [13], the binding (% of control) was 97.2% (inactive). In addition, the efflux inhibition (fraction of control) in test [14] was 0.08 (inactive). For the same molecule, the differentiation response in test [16] was -0.8% (inactive).
For the molecule `COc1ccc(C(=O)Nc2cccc3cccnc23)cc1OC`, in [1], the percent of DMSO control GFP was 102% (inactive). In addition, the GFP response vs DMSO is 105% (inactive) in test [2] and 119% (inactive) in test [4]. The percent response of DMSO control in test [3] is 105% (inactive). The GFP response, % of DMSO in [5] is 96.3% (inactive). This molecule also displayed a double positive events in [6] of 49.8%. Also, in [6], the vesicle binding response is 156% (inactive). Moreover, the inhibition in test [7] is -18.5% (inactive); in [11], -6.27% (inactive); in [15], 0% (inactive). Also, in test [8], the superoxide response (% of plate) was 103% (inactive). In addition, the aptamer binding inhibition in test [9] was -4% (inactive). Besides, the response in test [10] was 10.2% (inactive); in test [12], -0.52% (inactive). In addition, the binding (% of control) in test [13] is 103% (inactive). The efflux inhibition (fraction of control) in test [14] is -0.33 (inactive). Moreover, the differentiation response in test [16] was -17.7% (inactive).
Regarding `COCCCNc1nc2c([nH]1)c(=O)[nH]c(=O)n2C`, the percent of DMSO control GFP in [1] was 104% (inactive). Besides, the GFP response vs DMSO is 99.6% (inactive) in test [2] and 112% (inactive) in test [4]. Besides, the percent response of DMSO control in test [3] was 105% (inactive). Further, in [5], the GFP response, % of DMSO is 114% (inactive). In [6], this molecule displayed a double positive events of 63.1%. The vesicle binding response in test [6] was 156% (inactive). Further, the inhibition is 9.95% (inactive) in [7], 13.3% (inactive) in test [11] and 6% (inactive) in test [15]. In addition, in test [8], the superoxide response (% of plate) was 94.3% (inactive). Moreover, the aptamer binding inhibition in test [9] is 4% (inactive). The response in test [10] was -17.8% (inactive); in test [12], 6.45% (inactive). Further, the binding (% of control) in test [13] is 98.5% (inactive). Also, in [14], the efflux inhibition (fraction of control) was -0.17 (inactive). Also, in test [16], the differentiation response is -5.97% (inactive).
